The values below come from PubChem BioAssay (NCATS).

SMILES strings stand for the structures. Several values for one entry are separate records, joined by “and”; a condition that tells them apart may be missing. Identical values can stand only once. Results filed as inconclusive are left out. Activity calls are given as the source filed them. Unless noted, calls follow the shape of the dose curve; as a rule, active = well fitted curve in the direction sought with a large enough effect; inconclusive = small, poorly fitted or top-dose-only effect, or another doubt; inactive = no such curve, though single readings can be large; an effect the other way counts as inactive or inconclusive. Where a SMILES comes first, the peptide text is derived from it. Bridges are numbered along the chain shown (N, C = ends). [ ]: non-standard residue; d: D form. The star is where a group is joined. ξ: configuration not given here. d(aThr) = C[C@@H](O)[C@@H](N)C(=O)O; ξThr(3R) = C[C@@H](O)C(N)C(=O)O; X3 = CC[C@@H](C)CCCCC(=O)*; dDab = NCC[C@@H](N)C(=O)O

The nature of experiment [1]: qHTS profiling for inhibitors of Plasmodium falciparum (3D7) proliferation (AID 743322; call rule not given here;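 also: infected erythrocytes exposed to compound for 72 h before lysis; 100% = DMSO vehicle wells and 0% = 0.29 µM artemisinin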). The note with it: P. falciparum 3D7 proliferation; at 28.7 µM (top of the series) unless noted. In short, it runs like this: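 Erythrocytes infected with P. falciparum (0.3% parasitemia, 2.5% hematocrit) incubated with compounds 72 h at 37 C, 5% CO2. Lysis with saponin/Triton buffer containing SYBR Green I, overnight at room temperature in the dark; DNA fluorescence (485/535 nm) normalised to 0.29 uM artemisinin and DMSO.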
A general note: qHTS replaces the single test concentration by a dilution series.

A short description of experiment [2]: qHTS profiling for inhibitors of Plasmodium falciparum (DD2) proliferation (AID 743323; call rule not given here). The note with it: lower = more inhibition; at 28.7 µM (top of the series) unless noted. The method in brief: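 SYBR Green fluorescence (ex 485, em 535 nm) of lysed cultures gives parasite DNA content; wells normalized to artemisinin (0.29 uM) and DMSO controls. Infected red cells: 0.3% parasitemia, 2.5% hematocrit, 72 h, 37 C.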

Experiment [3] in a line: qHTS profiling for inhibitors of Plasmodium falciparum (HB3) proliferation (AID 743324).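 Also: 100% = DMSO vehicle wells and 0% = artemisinin-treated control wells.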 The note with it: Plasmodium falciparum HB3 blood-stage proliferation; at 28.7 µM (top of the series) unless noted. In short, it runs like this:
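P. falciparum HB3 grown in erythrocytes (0.3% parasitemia, 2.5% hematocrit final) with compound for 72 h at 37 C, 5% CO2. Parasite DNA detected by SYBR Green after saponin/triton lysis overnight; normalized to 0.29 uM artemisinin and DMSO.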

A short description of experiment [4]: qHTS assay to identify small molecule inhibitors of chordoma cells - UCH-1 (AID 1259355). Also: % is scaled to controls: 0 for no effect and ±100 for the full control effect; nearly all actives have a fitted effect of over 55% in size. In short, it runs like this:
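Cells (800/well) were seeded and left overnight at 37 C, 5% CO2, then treated with drugs at 15 concentrations plus a combination mix of auranofin, camptothecin, doxorubicin, rubitecan and topotecan. Viability after 48hr was read by CellTiter-Glo luminescence.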

Experiment [5] is described as follows: qHTS assay to identify small molecule inhibitors of chordoma cells - UCH-2 (AID 1259356). Also: % is scaled to controls: 0 for no effect and ±100 for the full control effect.
The nature of experiment [6]: qHTS Assay for Identifying Gametocytocidal Compounds (AID 743244). Also: potency is read from the fitted curve at half-maximal effect.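 As to max response: % is scaled to controls: 0 for no effect and ±100 for the full control effect; actives lower the fluorescent signal which means gametocytes are killed.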 The note with it: P. falciparum 3D7 stage III-V gametocytes, alamarBlue, 72 h; max response: stronger effect = lower value. The method in brief: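 P. falciparum 3D7 stage III–V gametocytes (20,000 cells/well) were exposed to compounds for 72 h at 37 °C, 5% CO2. AlamarBlue was then added for 24 h; decreased resorufin fluorescence (Ex 525/Em 598 nm) indicated loss of viability.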

Experiment [7] in a line: P-glycoprotein substrates identified in KB-8-5-11 adenocarcinoma cell line, qHTS therapeutic library screen (AID 1346987). Also: % is scaled to controls: 0 for no effect and ±100 for the full control effect; nearly all actives have a fitted effect of over 65% in size. The note with it: outcome: dose series up to 44.5 µM unless noted. In short, it runs like this:
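KB-8-5-11, a colchicine-selected P-gp-overexpressing KB-3-1 subline, was grown without colchicine for the assay. Cells were seeded at 500 cells/well, dosed in concentration-response and incubated 72 h at 37 degree C, 5% CO2. Viability was read by CellTiter-Glo luminescence.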

A short description of experiment [8]: qHTS assay for cell viability of HEK293 cells (AID 743288). Also: % is scaled to controls: 0 for no effect and ±100 for the full control effect; nearly all actives have a fitted effect of over 50% in size. The note with it: ATP luminescence (CellTiter-Glo), 18 h; max response: stronger effect = lower value. In short, it runs like this:
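Parental HEK293 cells were seeded at 2,000 cells/well, rested at least 5 h at 37 C, then exposed to compounds in DMSO for 18 h at 37 C. Viability was read as ATP-dependent luciferase luminescence after 30 min at room temperature.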

Experiment [9] is described as follows: qHTS assay for cell viability of the p53RE-bla HCT-116 cell line (AID 743292). Also: % is scaled to controls: 0 for no effect and ±100 for the full control effect; nearly all actives have a fitted effect of over 55% in size. In short, it runs like this:
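Viability of compound-treated p53RE-bla HCT-116 cells is taken from ATP-dependent luciferase luminescence. Treatment lasts 16 h at 37 C after a 5 h settling period; detection follows 30 min at room temperature.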

In the case of `CCN(CC)CCOCCOC(=O)C(CC)(CC)c1ccccc1`, the remaining parasite growth % (stronger effect = lower value) in experiment [1] worked out at 90.6%. For the same compound, in experiment [2], the activity, percent of control was 50.9%. In addition, in [3], the remaining proliferation (% of control), lower = more inhibition was 65.7%. In addition, the Potency entry in [4] and in experiment [5] was “inactive” in each case.
Consider `OC1OC[C@@H](O)[C@H](O)[C@@H]1O` (some centres not stated), for which, in [6], the max response was 7.58% (inactive). Also, the Potency entry in experiment [4] and in experiment [7] was “inactive” throughout.
As to `CCCCCCCCCC(=O)NO`, the max response in experiment [6] is -1.94% (inactive) and 4.66% (inactive). Moreover, the Potency result in experiment [4] and in [7] was “inactive” throughout.
Consider `CC[C@@H](C)CCCCC(=O)N[C@H](CCN)C(=O)N[C@@H](C(=O)N[C@H](CCN)C(=O)N[C@@H]1CCNC(=O)C([C@@H](C)O)NC(=O)[C@@H](CCN)NC(=O)[C@@H](CCN)NC(=O)[C@@H](CC(C)C)NC(=O)[C@@H](Cc2ccccc2)NC(=O)[C@@H](CCN)NC1=O)[C@@H](C)O` (stereo partly drawn) (X3-[dDab][d(aThr)][dDab][dDab][dDab][dF][dL][dDab][dDab][ξThr(3R)]; lactam 4-C), for which, in experiment [6], the max response was 13.9% (inactive). In addition, the Potency entry in [4] and in experiment [7] was “inactive” in each case.
With `C=C1C(CCl)(CCl)C2(Cl)C(Cl)C(Cl)C1(Cl)C2(Cl)Cl` (configuration not stated), the max response in experiment [6] is -0.376% (inactive). Also, the Potency result in experiment [4] is “inactive”.
Turning to `CN[C@@H]1[C@@H](O)[C@@H](O[C@@H]2[C@@H](O)[C@H](OC3OC(CN)=CCC3N)[C@@H](N)C[C@H]2N)OC[C@]1(C)O` (some centres not stated), the max response in experiment [6] was -3.17% (inactive). Further, the Potency result in experiment [4] and in [7] was “inactive” in each case.
As for `CC(C)CCC[C@@H](C)[C@H]1CC(=O)C2=C3CC[C@H]4C[C@@H](O)CC[C@]4(C)[C@H]3CC[C@@]21C`, the Potency entry in experiment [5] was “inactive”.
Regarding `OC[C@H]1O[C@@](CO)(O[C@H]2O[C@H](CO)[C@@H](O)[C@H](O)[C@H]2O)[C@@H](O)[C@@H]1O`, the results for the max response in experiment [6] and in experiment [8] were 6.47% (inactive) and -4.31% (inactive), respectively. Also, the result in [9] was inactive. Moreover, the Potency result in experiment [5] and in experiment [7] was “inactive” each time.
For `OCCCNc1ccccc1`, the max response in experiment [6] is -7.9% (inactive). In addition, the Potency result in experiment [5] and in [7] was “inactive” each time.
For `CC1CC(O)CC(C)(C)C1` (configuration not stated), the max response in experiment [6] was -5.15% (inactive). Further, the Potency result in experiment [5] and in experiment [7] was “inactive” each time.
For `O=C(O)CCC/C=C\C[C@@H]1[C@@H](/C=C/[C@@H](O)COc2cccc(Cl)c2)[C@H](O)C[C@@H]1O`, the max response in experiment [6] is -3.1% (inactive). In addition, the Potency entry in experiment [5] and in experiment [7] was “inactive” throughout.
As to `CO[C@H]1O[C@@H]2O[C@@]3(C)CC[C@H]4[C@H](C)CC[C@@H]([C@H]1C)[C@@]24OO3`, the Potency in experiment [6] is 0.0833 µM (active). Besides, the remaining parasite growth % (stronger effect = lower value) in [1] was -0.372% [at 57.5 µM]. Besides, in experiment [2], the activity, percent of control is -0.375% [at 57.5 µM]. Also, the remaining proliferation (% of control), lower = more inhibition in experiment [3] was 0.0422% [at 57.5 µM]. Further, the Potency result in [5] and in [7] was “inactive” each time.
For `CC12CCC(C1)C(C)(C)C2=O` (configuration not stated), the max response in experiment [6] was -0.872% (inactive). Besides, the Potency result in experiment [5] and in [7] was “inactive” throughout.
Regarding `CN[C@@H]1[C@@H](O)[C@@H](O[C@@H]2[C@@H](O)[C@H](O[C@H]3O[C@H](CN)[C@@H](O)[C@H](O)[C@H]3O)[C@@H](N)C[C@H]2NC(=O)C(O)CN)OC[C@]1(C)O` (some centres not stated), in experiment [6], the max response is 16.8% (inactive). Further, the Potency entry in experiment [5] and in experiment [7] was “inactive” throughout.
As for `CO/N=C(\C(=O)N[C@@H]1C(=O)N2C(C(=O)O)=C(C[N+]3(C)CCCC3)CS[C@H]12)c1csc(N)n1`, the max response in experiment [6] is 15.9% (inactive). Moreover, the Potency entry in experiment [5] and in [7] was “inactive” each time.
Take `O=C(NNCNNC(=O)c1ccncc1)c1ccncc1`: the max response in experiment [6] is 16.9% (inactive). The Potency result in experiment [5] and in [7] was “inactive” throughout.
On to `COc1ccc2c(=O)c(C)c(-c3ccccc3)oc2c1CN(C)C`, for which the max response in [6] is 1.87% (inactive). Moreover, the Potency result in [7] is “inactive”.
In the case of `O=[N+]([O-])c1c(Cl)cccc1-c1c[nH]cc1Cl`, the max response in experiment [6] was 0.263% (inactive). Moreover, in experiment [5], the Potency entry is “inactive”.
Consider `CCCCCCOC(=O)c1cccnc1`, for which, in experiment [6], the max response was 30.2% (inactive). Further, the Potency result in experiment [5] and in experiment [7] was “inactive” throughout.
Take `CCC(=O)OC(OP(=O)(CCCCc1ccccc1)CC(=O)N1C[C@H](C2CCCCC2)C[C@H]1C(=O)O)C(C)C` (some centres not stated): the max response in experiment [6] is 15.3% (inactive). The Potency result in experiment [5] and in experiment [7] was “inactive” in each case.
`O=P(O)(O)OC[C@H]1O[C@](O)(COP(=O)(O)O)[C@@H](O)[C@@H]1O`: the max response in experiment [6] was 2.17% (inactive). The Potency entry in [5] and in [7] was “inactive” throughout.
Turning to `O=C1c2ccccc2C(=O)C1c1ccc(Cl)cc1`, the max response in experiment [6] is 13.7% (inactive). The Potency entry in experiment [7] is “inactive”.
With `O=C(O)CC/C=C\CC[C@@H]1[C@@H](N2CCCCC2)[C@@H](O)C[C@@H]1OCc1ccc(-c2ccccc2)cc1`, the max response in experiment [6] was -9.09% (inactive). Also, the Potency entry in [5] and in experiment [7] was “inactive” each time.
Regarding `Nc1ncnc2c1ncn2[C@H]1CC[C@@H](CO)O1`, the max response was -3.96% (inactive) in [6]; -8.27% (inactive) and 0.717% (inactive) in [8]. For the same compound, in experiment [9], the outcome was inactive. The Potency result in experiment [5] and in experiment [7] was “inactive” throughout.
For the compound `C/C=C/C=C/C(=O)O`, the max response in experiment [6] is -7.74% (inactive); in [8] it was 0.0589% (inactive). The outcome in experiment [9] was inactive. Moreover, the Potency result in experiment [5] and in experiment [7] was “inactive” throughout.
For `CCCCCCCCCCCCCCCCCC[N+](C)(C)CCC[Si](OC)(OC)OC`, the max response in [6] is -8.48% (inactive). Also, the Potency result in experiment [5] and in [7] was “inactive” throughout.
Turning to `CC1CS(=O)(=O)CCN1/N=C/c1ccc([N+](=O)[O-])o1` (configuration not stated), the Potency in experiment [6] was 14.1 µM (active). Besides, the Potency entry in [5] and in experiment [7] was “inactive” in each case.
As to `CC(=O)c1ccc2c(c1)N(CCCN1CCN(CCO)CC1)c1ccccc1S2`, the Potency entry in experiment [5] is “inactive”.
Consider `CN(C)C=Nc1c(I)cc(I)c(CCC(=O)O)c1I`, for which, in [6], the max response was 14.5% (inactive). The Potency result in [5] and in experiment [7] was “inactive” throughout.
As for `CN[C@@H]1[C@H](O[C@H]2[C@H](O[C@H]3[C@H](O)[C@@H](O)[C@H](N=C(N)N)[C@@H](O)[C@@H]3N=C(N)N)O[C@@H](C)[C@]2(O)CO)O[C@@H](CO)[C@H](O)[C@H]1O`, the max response in experiment [6] is 8.75% (inactive). In addition, the Potency result in experiment [5] is “inactive”.
